# Experimental data taken from the supplement of paper PMC9794691.
# Tests used:
# Assay in all cases: area under confluence curve of osimertinib + compound combination regimen (DTP regrowth); compare to osimertinib-only DTP control AUC of the same experiment (AUC (confluence x time, arbitrary))
# H1975 = system: H1975
# How it was run: (§1)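 The area under the IncuCyte confluence–time curve, calculated in Prism and taken as the median of triplicates where available, is the value reported. It was measured in EGFR-mutant NSCLC lines that received the EGFR inhibitor either alone, followed by a test compound, or together with a fixed-dose test compound until the persister stage (10–21 days) and then drug-free medium. Medium was refreshed every 3–4 days until the inhibitor-only wells were confluent again.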
# HCC2279 = system: HCC2279
# How it was run: as §1
# HCC2935 = system: HCC2935
# How it was run: as §1
# HCC4006 = system: HCC4006
# How it was run: as §1
# HCC827 = system: HCC827
# How it was run: as §1
# II-18 = system: II-18
# How it was run: as §1
# PC9 = system: PC9
# How it was run: as §1
structure (smiles),measurement,setting,value
Cc1nc(Nc2ncc(C(=O)Nc3c(C)cccc3Cl)s2)cc(N2CCN(CCO)CC2)n1 [Dasatinib] + C=CC(=O)Nc1cc(Nc2nccc(-c3cn(C)c4ccccc34)n2)c(OC)cc1N(C)CCN(C)C [osimertinib],area under confluence curve,"H1975; test compound dose 100 nM, dosing schedule: upfront, osimertinib-only DTP control AUC in same experiment: 18969, DMSO control AUC in same experiment: 14522",1440
same,area under confluence curve,"HCC2279; test compound dose 100 nM, dosing schedule: upfront, osimertinib-only DTP control AUC in same experiment: 43517, DMSO control AUC in same experiment: 29252",15300
same,area under confluence curve,"HCC2935; test compound dose 100 nM, dosing schedule: upfront, osimertinib-only DTP control AUC in same experiment: 10360, DMSO control AUC in same experiment: 13875",3810
same,area under confluence curve,"HCC4006; test compound dose 100 nM, dosing schedule: upfront, osimertinib-only DTP control AUC in same experiment: 21234, DMSO control AUC in same experiment: 16638",4610
same,area under confluence curve,"HCC827; test compound dose 100 nM, dosing schedule: upfront, osimertinib-only DTP control AUC in same experiment: 39553, DMSO control AUC in same experiment: 30859",3890
same,area under confluence curve,"II-18; test compound dose 30 nM, dosing schedule: upfront, osimertinib-only DTP control AUC in same experiment: 13359, DMSO control AUC in same experiment: 11408",2420
CCc1cc2c(cc1N1CCC(N3CCOCC3)CC1)C(C)(C)c1[nH]c3cc(C#N)ccc3c1C2=O [Alectinib] + C=CC(=O)Nc1cc(Nc2nccc(-c3cn(C)c4ccccc34)n2)c(OC)cc1N(C)CCN(C)C [osimertinib],area under confluence curve,"PC9; test compound dose 1000 nM, dosing schedule: sequential, osimertinib-only DTP control AUC in same experiment: 15001, DMSO control AUC in same experiment: 22064",12500
same,area under confluence curve,"PC9; test compound dose 1000 nM, dosing schedule: upfront, osimertinib-only DTP control AUC in same experiment: 24924, DMSO control AUC in same experiment: 22064",10800
NC(=O)Nc1cc(-c2cccc(F)c2)sc1C(=O)N[C@H]1CCCNC1 + C=CC(=O)Nc1cc(Nc2nccc(-c3cn(C)c4ccccc34)n2)c(OC)cc1N(C)CCN(C)C [osimertinib],area under confluence curve,"PC9; test compound dose 5 nM, dosing schedule: sequential, osimertinib-only DTP control AUC in same experiment: 7760, DMSO control AUC in same experiment: 29563",4940
same,area under confluence curve,"PC9; test compound dose 5 nM, dosing schedule: upfront, osimertinib-only DTP control AUC in same experiment: 11798, DMSO control AUC in same experiment: 29563",9410
COc1nn(C)cc1Nc1nccc(-c2c[nH]c3c(NC(=O)[C@@H](C)N4CCN(C)CC4)cccc23)n1 + C=CC(=O)Nc1cc(Nc2nccc(-c3cn(C)c4ccccc34)n2)c(OC)cc1N(C)CCN(C)C [osimertinib],area under confluence curve,"H1975; test compound dose 1000 nM, dosing schedule: sequential, osimertinib-only DTP control AUC in same experiment: 22968, DMSO control AUC in same experiment: 15857",19800
same,area under confluence curve,"H1975; test compound dose 1000 nM, dosing schedule: upfront, osimertinib-only DTP control AUC in same experiment: 27164, DMSO control AUC in same experiment: 15857",18200
same,area under confluence curve,"HCC2279; test compound dose 1000 nM, dosing schedule: sequential, osimertinib-only DTP control AUC in same experiment: 26096, DMSO control AUC in same experiment: 14404",23400
same,area under confluence curve,"HCC2279; test compound dose 1000 nM, dosing schedule: upfront, osimertinib-only DTP control AUC in same experiment: 33120, DMSO control AUC in same experiment: 14404",31200
same,area under confluence curve,"HCC2935; test compound dose 1000 nM, dosing schedule: sequential, osimertinib-only DTP control AUC in same experiment: 22314, DMSO control AUC in same experiment: 19215",20700
same,area under confluence curve,"HCC2935; test compound dose 1000 nM, dosing schedule: upfront, osimertinib-only DTP control AUC in same experiment: 29846, DMSO control AUC in same experiment: 19215",31500
same,area under confluence curve,"HCC4006; test compound dose 1000 nM, dosing schedule: sequential, osimertinib-only DTP control AUC in same experiment: 12791, DMSO control AUC in same experiment: 18415",12900
same,area under confluence curve,"HCC4006; test compound dose 1000 nM, dosing schedule: upfront, osimertinib-only DTP control AUC in same experiment: 17269, DMSO control AUC in same experiment: 18415",18700
same,area under confluence curve,"HCC827; test compound dose 1000 nM, dosing schedule: sequential, osimertinib-only DTP control AUC in same experiment: 15330, DMSO control AUC in same experiment: 21320",10400
same,area under confluence curve,"HCC827; test compound dose 1000 nM, dosing schedule: upfront, osimertinib-only DTP control AUC in same experiment: 20798, DMSO control AUC in same experiment: 21320",15000
same,area under confluence curve,"II-18; test compound dose 1000 nM, dosing schedule: sequential, osimertinib-only DTP control AUC in same experiment: 8624, DMSO control AUC in same experiment: 11834",1310
same,area under confluence curve,"II-18; test compound dose 1000 nM, dosing schedule: upfront, osimertinib-only DTP control AUC in same experiment: 10856, DMSO control AUC in same experiment: 11834",1640
same,area under confluence curve,"PC9; test compound dose 1000 nM, dosing schedule: sequential, osimertinib-only DTP control AUC in same experiment: 10968, DMSO control AUC in same experiment: 21594",8030
same,area under confluence curve,"PC9; test compound dose 1000 nM, dosing schedule: upfront, osimertinib-only DTP control AUC in same experiment: 17834, DMSO control AUC in same experiment: 21594",15000
CCN(c1cc(-c2ccc(CN3CCOCC3)cc2)cc(C(=O)NCc2c(C)cc(C)[nH]c2=O)c1C)C1CCOCC1 [Tazemetostat] + C=CC(=O)Nc1cc(Nc2nccc(-c3cn(C)c4ccccc34)n2)c(OC)cc1N(C)CCN(C)C [osimertinib],area under confluence curve,"PC9; test compound dose 1000 nM, dosing schedule: sequential, osimertinib-only DTP control AUC in same experiment: 14030, DMSO control AUC in same experiment: 30326",11100
same,area under confluence curve,"PC9; test compound dose 1000 nM, dosing schedule: upfront, osimertinib-only DTP control AUC in same experiment: 20885, DMSO control AUC in same experiment: 30326",16200
CCn1nc(C2CCN(C(=O)CCO)CC2)nc1-c1cnc(N)c(-c2nnc(C(C)(C)C)o2)n1 + C=CC(=O)Nc1cc(Nc2nccc(-c3cn(C)c4ccccc34)n2)c(OC)cc1N(C)CCN(C)C [osimertinib],area under confluence curve,"H1975; test compound dose 1000 nM, dosing schedule: sequential, osimertinib-only DTP control AUC in same experiment: 15943, DMSO control AUC in same experiment: 20657",6780
same,area under confluence curve,"H1975; test compound dose 1000 nM, dosing schedule: upfront, osimertinib-only DTP control AUC in same experiment: 27804, DMSO control AUC in same experiment: 20657",13600
same,area under confluence curve,"HCC2279; test compound dose 1000 nM, dosing schedule: sequential, osimertinib-only DTP control AUC in same experiment: 11520, DMSO control AUC in same experiment: 9426",11600
same,area under confluence curve,"HCC2279; test compound dose 1000 nM, dosing schedule: upfront, osimertinib-only DTP control AUC in same experiment: 21942, DMSO control AUC in same experiment: 9426",16800
same,area under confluence curve,"HCC2935; test compound dose 1000 nM, dosing schedule: sequential, osimertinib-only DTP control AUC in same experiment: 6271, DMSO control AUC in same experiment: 13875",6130
same,area under confluence curve,"HCC2935; test compound dose 1000 nM, dosing schedule: upfront, osimertinib-only DTP control AUC in same experiment: 10360, DMSO control AUC in same experiment: 13875",4470
same,area under confluence curve,"HCC4006; test compound dose 1000 nM, dosing schedule: sequential, osimertinib-only DTP control AUC in same experiment: 19238, DMSO control AUC in same experiment: 16638",16700
same,area under confluence curve,"HCC4006; test compound dose 1000 nM, dosing schedule: upfront, osimertinib-only DTP control AUC in same experiment: 21234, DMSO control AUC in same experiment: 16638",5320
same,area under confluence curve,"HCC827; test compound dose 1000 nM, dosing schedule: sequential, osimertinib-only DTP control AUC in same experiment: 8266, DMSO control AUC in same experiment: 27404",7050
same,area under confluence curve,"HCC827; test compound dose 1000 nM, dosing schedule: upfront, osimertinib-only DTP control AUC in same experiment: 13929, DMSO control AUC in same experiment: 27404",11000
same,area under confluence curve,"II-18; test compound dose 1000 nM, dosing schedule: sequential, osimertinib-only DTP control AUC in same experiment: 21014, DMSO control AUC in same experiment: 18482",11100
same,area under confluence curve,"II-18; test compound dose 1000 nM, dosing schedule: upfront, osimertinib-only DTP control AUC in same experiment: 27084, DMSO control AUC in same experiment: 18482",4500
same,area under confluence curve,"PC9; test compound dose 1000 nM, dosing schedule: sequential, osimertinib-only DTP control AUC in same experiment: 12535, DMSO control AUC in same experiment: 43316",3140
same,area under confluence curve,"PC9; test compound dose 1000 nM, dosing schedule: sequential, osimertinib-only DTP control AUC in same experiment: 15163, DMSO control AUC in same experiment: 28684",9440
same,area under confluence curve,"PC9; test compound dose 1000 nM, dosing schedule: upfront, osimertinib-only DTP control AUC in same experiment: 15354, DMSO control AUC in same experiment: 43316",5490
same,area under confluence curve,"PC9; test compound dose 1000 nM, dosing schedule: upfront, osimertinib-only DTP control AUC in same experiment: 21337, DMSO control AUC in same experiment: 28684",15400
Cc1[nH]nc(C(F)(F)F)c1Cc1sc2c(c1C(=O)N1C[C@](C)(O)CO1)c(=O)n(C)c(=O)n2C(C)C + C=CC(=O)Nc1cc(Nc2nccc(-c3cn(C)c4ccccc34)n2)c(OC)cc1N(C)CCN(C)C [osimertinib],area under confluence curve,"PC9; test compound dose 1000 nM, dosing schedule: sequential, osimertinib-only DTP control AUC in same experiment: 10725, DMSO control AUC in same experiment: 30578",18600
same,area under confluence curve,"PC9; test compound dose 1000 nM, dosing schedule: upfront, osimertinib-only DTP control AUC in same experiment: 10245, DMSO control AUC in same experiment: 30578",11200
CCOC(=O)c1ccnc(CNCC(=O)N(CC)CCN(C)C)c1 + C=CC(=O)Nc1cc(Nc2nccc(-c3cn(C)c4ccccc34)n2)c(OC)cc1N(C)CCN(C)C [osimertinib],area under confluence curve,"PC9; test compound dose 1000 nM, dosing schedule: sequential, osimertinib-only DTP control AUC in same experiment: 3562, DMSO control AUC in same experiment: 31840",3420
same,area under confluence curve,"PC9; test compound dose 1000 nM, dosing schedule: upfront, osimertinib-only DTP control AUC in same experiment: 19015, DMSO control AUC in same experiment: 31840",16700
